# What was measured:
# Experiment in all cases: pooled miR-30 sensor sort-seq; sequence = guide strand
# Conditions in all cases: shRNA
# POP5 = target: POP5
# PPARD = target: PPARD
# POU2F2 = target: POU2F2
# PPARGC1A = target: PPARGC1A
# POLR3B = target: POLR3B
# PPIP5K1 = target: PPIP5K1
# PQLC1 = target: PQLC1
# PRKAR1B = target: PRKAR1B
# PRPS2 = target: PRPS2
# Also: reference of the scale not given here.
sequence,measurement,setting,value
TATTAAATCTACTCTTAGCCAA,sensor-assay potency score (higher = more potent),POP5,-0.331
TTGCCGGTGAGGATGCTGCGGG,sensor-assay potency score (higher = more potent),PPARD,-0.839
TTAAAGTTTCGTCAGTCTGTGT,sensor-assay potency score (higher = more potent),PPARD,-0.63
TCTTCTTGCGTCTCCGGCCGGG,sensor-assay potency score (higher = more potent),POU2F2,-0.79
TAGATTTGGTGTCGGTAGCAGG,sensor-assay potency score (higher = more potent),POU2F2,-0.991
TTGGAGATTGTTCAGACACTGA,sensor-assay potency score (higher = more potent),PPARD,-0.713
TTAGACATTCTTATTTCTGGAG,sensor-assay potency score (higher = more potent),POU2F2,-0.093
TGAATTAGGAACTTCTGACATG,sensor-assay potency score (higher = more potent),POP5,-0.611
TAACTGAGTACTCCATTTCAAG,sensor-assay potency score (higher = more potent),POP5,-1.58
TTCTTCTTCTGAATCTTGCAGC,sensor-assay potency score (higher = more potent),PPARD,0.0519
TTGGTGTCGGTAGCAGGCCTGG,sensor-assay potency score (higher = more potent),POU2F2,-1.3
TACTGAATTAGGAACTTCTGAC,sensor-assay potency score (higher = more potent),POP5,-0.267
TTTCTAGTTGTCTAGAGTCTTG,sensor-assay potency score (higher = more potent),PPARGC1A,-1.22
TTCTGCATCGAAGTAGCACTAT,sensor-assay potency score (higher = more potent),POP5,-0.187
TTCATCAGTGCAGTTCTGCAAC,sensor-assay potency score (higher = more potent),POP5,-0.521
TTGAGTTTGCACATGTTCTTGA,sensor-assay potency score (higher = more potent),POU2F2,1.05
TTGATCTTTGTACTGGGGCCAG,sensor-assay potency score (higher = more potent),POU2F2,-0.786
TTCGGTGTCTGTGTGCTCTGAT,sensor-assay potency score (higher = more potent),POU2F2,0.743
TTAGTGTCTGGTCCATTTCTTT,sensor-assay potency score (higher = more potent),POU2F2,-1.05
TACAGAGTTCACAACCTGCAAC,sensor-assay potency score (higher = more potent),POP5,-0.95
TTTCGGTGTCTGTGTGCTCTGA,sensor-assay potency score (higher = more potent),POU2F2,-0.406
TTCTTGTCACAGACTTCTGGAT,sensor-assay potency score (higher = more potent),POP5,-0.854
TTGACAGCAAATTCAAACTTAG,sensor-assay potency score (higher = more potent),PPARD,-0.865
TAGCGTTGTGTGACATGCCCAG,sensor-assay potency score (higher = more potent),PPARD,0.138
TTCTTCTGAATCTTGCAGCTGC,sensor-assay potency score (higher = more potent),PPARD,0.468
TAACAATGAAGTAGCCACCTGG,sensor-assay potency score (higher = more potent),POLR3B,-0.287
TTGTTCTGTTCAACAAGTGGGC,sensor-assay potency score (higher = more potent),POP5,-0.188
TAAGAAAGGAGGACAGACGTGG,sensor-assay potency score (higher = more potent),PPARD,0.523
TTAGACTTGAAAAATTGCTTGC,sensor-assay potency score (higher = more potent),PPARGC1A,0.583
ATTTCTTTCGGTGTCTGTGTGC,sensor-assay potency score (higher = more potent),POU2F2,-0.0405
TCGTACTCCAGCTTCATGCGGA,sensor-assay potency score (higher = more potent),PPARD,-0.0495
TAAAGCATGATGACAATCTGGG,sensor-assay potency score (higher = more potent),PPIP5K1,0.285
TTGATGCTCATGCCCTCCGTGG,sensor-assay potency score (higher = more potent),PQLC1,-1.49
TGCTGTATAACAGTCTCCCCAG,sensor-assay potency score (higher = more potent),PRKAR1B,-0.318
TGGTTGCTGAACTTCTTCGTGA,sensor-assay potency score (higher = more potent),PRPS2,-1.01
ATGACCTGAATCTTGGTGCAGT,sensor-assay potency score (higher = more potent),PRPS2,-0.901
